Experimental data as given in PMC7862700, “An all-to-all approach to the identification of sequence-specific readers for epigenetic DNA modifications on cytosine”.

Key:
Test in all cases: DAPPL (digital affinity profiling via proximity ligation, sequencing); 10 mM Tris-HCl pH 7.5, 50 mM NaCl, 1 mM DTT, 4% glycerol, room temperature, 30 min; GST-TFs on glutathione beads, 16-mer random dsDNA library, 0.1% formaldehyde crosslink after washing; high values mean tight binding
FLI1 = target: T1, FLI1 (Homo sapiens, UniProt Q01543 1-452); conditions: protein: recombinant; tags: N-terminal GST; dsDNA, one strand shown
T1 sequence: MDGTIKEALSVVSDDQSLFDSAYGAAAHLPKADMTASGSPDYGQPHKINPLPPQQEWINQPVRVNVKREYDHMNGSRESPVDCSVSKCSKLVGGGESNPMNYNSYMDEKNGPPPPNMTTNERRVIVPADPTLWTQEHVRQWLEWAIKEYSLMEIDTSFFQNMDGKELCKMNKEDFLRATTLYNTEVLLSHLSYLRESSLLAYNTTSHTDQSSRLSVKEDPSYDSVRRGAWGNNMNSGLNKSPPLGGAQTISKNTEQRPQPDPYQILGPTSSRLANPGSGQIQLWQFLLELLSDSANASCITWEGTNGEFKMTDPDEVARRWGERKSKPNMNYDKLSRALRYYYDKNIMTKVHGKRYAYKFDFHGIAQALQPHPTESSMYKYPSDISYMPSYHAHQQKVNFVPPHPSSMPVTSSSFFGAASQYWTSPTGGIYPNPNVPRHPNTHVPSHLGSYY
Procedure, shortened: (§1)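 After expression in yeast as GST fusions, human transcription factors were bound to glutathione beads, DNA-barcoded and mixed with a tag-only sample. The pools were incubated with 200 nmole of a 16-mer random double-stranded DNA library in Tris/NaCl/DTT/glycerol buffer (30 min, room temperature), washed and crosslinked with 0.1% formaldehyde. Proximity ligation with BsaI/T4 ligase ran for 1 h at 37 °C, before PCR amplification and sequencing on an Illumina NextSeq500. Binding signal is a hexamer's read frequency for a factor divided by its frequency for the tag-only sample.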

ELK1 = target: T2, ELK1 (Homo sapiens, UniProt P19419 1-428); conditions: protein: recombinant; tags: N-terminal GST; dsDNA, one strand shown
T2 sequence: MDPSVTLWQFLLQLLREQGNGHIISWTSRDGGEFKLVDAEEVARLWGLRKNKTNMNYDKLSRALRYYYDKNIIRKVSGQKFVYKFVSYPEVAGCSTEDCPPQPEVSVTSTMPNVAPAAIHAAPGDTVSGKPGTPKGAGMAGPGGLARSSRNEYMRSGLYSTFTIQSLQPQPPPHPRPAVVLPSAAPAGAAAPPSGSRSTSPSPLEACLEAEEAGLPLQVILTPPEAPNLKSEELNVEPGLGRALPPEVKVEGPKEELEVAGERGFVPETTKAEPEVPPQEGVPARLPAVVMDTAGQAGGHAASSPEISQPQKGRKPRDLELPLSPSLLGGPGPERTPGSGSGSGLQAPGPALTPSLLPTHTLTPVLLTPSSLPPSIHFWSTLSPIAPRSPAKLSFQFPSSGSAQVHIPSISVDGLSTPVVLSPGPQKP
Procedure, shortened: as §1

GABPA = target: T3, GABPA (Homo sapiens, UniProt Q06546 1-454); conditions: protein: recombinant; tags: N-terminal GST; dsDNA, one strand shown
T3 sequence: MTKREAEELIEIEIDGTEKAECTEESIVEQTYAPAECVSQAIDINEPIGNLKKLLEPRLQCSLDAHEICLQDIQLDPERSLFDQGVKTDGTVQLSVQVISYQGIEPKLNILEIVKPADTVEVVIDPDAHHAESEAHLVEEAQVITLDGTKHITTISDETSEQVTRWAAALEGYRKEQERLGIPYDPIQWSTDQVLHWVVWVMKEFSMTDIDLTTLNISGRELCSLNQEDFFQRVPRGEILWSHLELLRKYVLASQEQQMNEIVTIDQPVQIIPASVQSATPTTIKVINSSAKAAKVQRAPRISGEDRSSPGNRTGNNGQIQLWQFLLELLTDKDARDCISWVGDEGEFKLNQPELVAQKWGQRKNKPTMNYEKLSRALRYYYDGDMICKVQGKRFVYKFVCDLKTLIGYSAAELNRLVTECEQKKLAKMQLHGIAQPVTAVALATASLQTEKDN
Procedure, shortened: as §1

ERG = target: T4, ERG (Homo sapiens, UniProt P11308 1-479); conditions: protein: recombinant; tags: N-terminal GST; dsDNA, one strand shown
T4 sequence: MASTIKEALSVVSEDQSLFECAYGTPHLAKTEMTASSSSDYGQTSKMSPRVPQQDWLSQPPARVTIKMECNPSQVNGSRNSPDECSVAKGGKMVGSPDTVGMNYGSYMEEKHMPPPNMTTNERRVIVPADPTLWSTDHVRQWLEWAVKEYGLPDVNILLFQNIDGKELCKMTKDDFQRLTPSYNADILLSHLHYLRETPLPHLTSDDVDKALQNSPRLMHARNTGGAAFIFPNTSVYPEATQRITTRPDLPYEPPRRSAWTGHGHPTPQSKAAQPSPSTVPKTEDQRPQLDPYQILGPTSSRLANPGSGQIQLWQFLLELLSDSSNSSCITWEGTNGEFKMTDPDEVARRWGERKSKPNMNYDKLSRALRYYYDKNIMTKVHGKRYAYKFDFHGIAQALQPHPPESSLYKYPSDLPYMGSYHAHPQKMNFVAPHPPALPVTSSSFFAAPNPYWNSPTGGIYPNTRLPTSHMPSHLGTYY
Procedure, shortened: as §1

ELF1 = ELF1 (Homo sapiens, UniProt P32519 1-619); conditions: protein: recombinant; tags: N-terminal GST; dsDNA, one strand shown
Procedure, shortened: as §1

EHF = target: T5, EHF (Homo sapiens, UniProt Q9NZC4 1-300); conditions: protein: recombinant; tags: N-terminal GST; dsDNA, one strand shown
T5 sequence: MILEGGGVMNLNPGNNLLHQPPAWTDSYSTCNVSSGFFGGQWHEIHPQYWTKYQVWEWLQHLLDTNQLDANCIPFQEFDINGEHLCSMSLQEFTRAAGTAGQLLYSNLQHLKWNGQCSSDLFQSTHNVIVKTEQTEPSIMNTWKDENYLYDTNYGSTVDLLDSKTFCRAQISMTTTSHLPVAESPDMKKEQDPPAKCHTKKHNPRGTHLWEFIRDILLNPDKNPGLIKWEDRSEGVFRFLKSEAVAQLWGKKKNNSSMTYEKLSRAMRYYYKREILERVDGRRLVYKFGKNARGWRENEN
Procedure, shortened: as §1

SPI1 = SPI1 (Homo sapiens, UniProt P17947 1-270); conditions: protein: recombinant; tags: N-terminal GST; dsDNA, one strand shown
Procedure, shortened: as §1

SPIB = SPIB (Homo sapiens, UniProt Q01892 1-262); conditions: protein: recombinant; tags: N-terminal GST; dsDNA, one strand shown
Procedure, shortened: as §1

ELK3 = target: T6, ELK3 (Homo sapiens, UniProt P41970 1-407); conditions: protein: recombinant; tags: N-terminal GST; dsDNA, one strand shown
T6 sequence: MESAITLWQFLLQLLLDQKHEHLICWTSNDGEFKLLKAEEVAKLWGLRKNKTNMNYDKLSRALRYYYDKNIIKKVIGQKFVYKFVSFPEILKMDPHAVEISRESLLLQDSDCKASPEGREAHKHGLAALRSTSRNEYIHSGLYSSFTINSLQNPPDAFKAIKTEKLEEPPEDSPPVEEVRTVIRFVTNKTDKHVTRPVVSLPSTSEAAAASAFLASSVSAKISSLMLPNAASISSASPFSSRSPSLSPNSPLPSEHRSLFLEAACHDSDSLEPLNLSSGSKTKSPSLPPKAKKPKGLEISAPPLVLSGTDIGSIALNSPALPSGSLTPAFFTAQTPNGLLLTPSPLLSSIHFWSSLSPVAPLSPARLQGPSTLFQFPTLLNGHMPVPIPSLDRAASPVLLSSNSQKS
Procedure, shortened: as §1

FEV = target: T7, FEV (Homo sapiens, UniProt Q99581 1-238); conditions: protein: recombinant; tags: N-terminal GST; dsDNA, one strand shown
T7 sequence: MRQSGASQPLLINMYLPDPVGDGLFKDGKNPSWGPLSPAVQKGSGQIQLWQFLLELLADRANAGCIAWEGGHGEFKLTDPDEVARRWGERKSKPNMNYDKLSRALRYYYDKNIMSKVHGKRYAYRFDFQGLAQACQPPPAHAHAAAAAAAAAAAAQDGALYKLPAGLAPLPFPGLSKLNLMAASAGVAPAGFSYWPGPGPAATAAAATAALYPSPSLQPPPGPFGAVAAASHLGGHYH
Procedure, shortened: as §1

ETV5 = ETV5 (Homo sapiens, UniProt P41161 1-510); conditions: protein: recombinant; tags: N-terminal GST; dsDNA, one strand shown
Procedure, shortened: as §1

HSF1 = HSF1 (Homo sapiens, UniProt Q00613 1-529); conditions: protein: recombinant; tags: N-terminal GST; chain copies: 3; dsDNA, one strand shown
Procedure, shortened: as §1

SPIC = target: T8, SPIC (Homo sapiens, UniProt Q8N5J4 1-248); conditions: protein: recombinant; tags: N-terminal GST; dsDNA, one strand shown
T8 sequence: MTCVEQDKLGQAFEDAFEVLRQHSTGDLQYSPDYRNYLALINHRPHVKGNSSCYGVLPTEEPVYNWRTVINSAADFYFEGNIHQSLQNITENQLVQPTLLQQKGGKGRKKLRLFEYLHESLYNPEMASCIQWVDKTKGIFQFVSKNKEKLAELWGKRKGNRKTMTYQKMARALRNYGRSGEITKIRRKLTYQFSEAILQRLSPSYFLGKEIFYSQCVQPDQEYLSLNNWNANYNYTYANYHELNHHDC
Procedure, shortened: as §1

ELF4 = ELF4 (Homo sapiens, UniProt Q99607 1-663); conditions: protein: recombinant; tags: N-terminal GST; dsDNA, one strand shown
Procedure, shortened: as §1

ELK4 = target: T9, ELK4 (Homo sapiens, UniProt P28324-2 1-405); conditions: protein: recombinant; tags: N-terminal GST; dsDNA, one strand shown
T9 sequence: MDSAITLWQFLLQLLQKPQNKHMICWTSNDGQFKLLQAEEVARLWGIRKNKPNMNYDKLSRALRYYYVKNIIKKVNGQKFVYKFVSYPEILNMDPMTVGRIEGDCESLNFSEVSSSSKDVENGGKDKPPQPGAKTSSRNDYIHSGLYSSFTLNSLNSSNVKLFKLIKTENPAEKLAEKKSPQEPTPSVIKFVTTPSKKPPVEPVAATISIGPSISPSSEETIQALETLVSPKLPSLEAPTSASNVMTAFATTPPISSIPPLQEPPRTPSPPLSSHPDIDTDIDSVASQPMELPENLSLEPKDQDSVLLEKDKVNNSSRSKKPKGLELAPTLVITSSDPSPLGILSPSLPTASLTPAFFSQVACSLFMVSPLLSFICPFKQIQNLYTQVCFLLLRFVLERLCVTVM
Procedure, shortened: as §1

ETV2 = target: T10, ETV2 (Homo sapiens, UniProt O00321 1-342); conditions: protein: recombinant; tags: N-terminal GST; dsDNA, one strand shown
T10 sequence: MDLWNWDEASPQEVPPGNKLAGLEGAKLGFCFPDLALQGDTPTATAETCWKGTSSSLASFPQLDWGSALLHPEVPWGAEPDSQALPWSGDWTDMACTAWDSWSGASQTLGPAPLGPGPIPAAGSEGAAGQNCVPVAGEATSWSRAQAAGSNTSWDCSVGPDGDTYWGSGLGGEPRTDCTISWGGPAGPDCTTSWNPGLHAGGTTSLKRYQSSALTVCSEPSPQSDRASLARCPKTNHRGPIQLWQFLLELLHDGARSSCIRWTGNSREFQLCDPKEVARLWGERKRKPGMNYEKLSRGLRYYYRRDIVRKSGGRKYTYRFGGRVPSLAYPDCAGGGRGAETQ
Procedure, shortened: as §1

ELF3 = target: T11, ELF3 (Homo sapiens, UniProt P78545 1-371); conditions: protein: recombinant; tags: N-terminal GST; dsDNA, one strand shown
T11 sequence: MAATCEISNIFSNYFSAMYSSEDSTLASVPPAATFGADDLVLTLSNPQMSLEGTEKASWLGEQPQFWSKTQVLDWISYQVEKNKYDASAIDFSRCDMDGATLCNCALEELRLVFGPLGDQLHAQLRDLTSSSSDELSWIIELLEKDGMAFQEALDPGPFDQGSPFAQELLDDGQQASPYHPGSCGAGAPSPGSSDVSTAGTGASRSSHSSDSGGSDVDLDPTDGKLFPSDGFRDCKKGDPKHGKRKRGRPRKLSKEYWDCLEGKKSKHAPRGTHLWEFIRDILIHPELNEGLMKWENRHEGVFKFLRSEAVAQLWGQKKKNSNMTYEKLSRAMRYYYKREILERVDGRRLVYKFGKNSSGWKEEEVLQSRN
Procedure, shortened: as §1

CRX = CRX (Homo sapiens, UniProt O43186 1-299); conditions: protein: recombinant; tags: N-terminal GST; dsDNA, one strand shown
Procedure, shortened: as §1

ETV1 = ETV1 (Homo sapiens, UniProt P50549 1-477); conditions: protein: recombinant; tags: N-terminal GST; dsDNA, one strand shown
Procedure, shortened: as §1

Chain of ELF4 (Q99607 whole entry): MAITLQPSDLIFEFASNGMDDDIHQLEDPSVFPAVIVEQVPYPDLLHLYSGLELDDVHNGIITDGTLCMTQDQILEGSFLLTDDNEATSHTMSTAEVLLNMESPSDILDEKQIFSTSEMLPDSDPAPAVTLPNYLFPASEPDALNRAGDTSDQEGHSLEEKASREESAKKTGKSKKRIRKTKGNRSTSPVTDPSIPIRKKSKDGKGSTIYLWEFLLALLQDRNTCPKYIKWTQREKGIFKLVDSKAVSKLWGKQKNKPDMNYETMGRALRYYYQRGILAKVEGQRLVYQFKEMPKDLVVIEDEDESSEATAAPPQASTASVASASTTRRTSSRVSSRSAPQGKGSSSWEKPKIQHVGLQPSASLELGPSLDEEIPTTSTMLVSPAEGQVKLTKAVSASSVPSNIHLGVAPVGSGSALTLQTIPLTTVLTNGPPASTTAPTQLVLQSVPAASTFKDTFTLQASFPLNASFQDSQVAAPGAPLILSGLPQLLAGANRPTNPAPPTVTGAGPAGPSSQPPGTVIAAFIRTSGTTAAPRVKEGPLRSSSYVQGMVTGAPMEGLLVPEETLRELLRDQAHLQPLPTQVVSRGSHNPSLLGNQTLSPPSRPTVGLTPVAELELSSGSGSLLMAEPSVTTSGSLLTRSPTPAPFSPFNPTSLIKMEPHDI
Chain of ELF1 (P32519 whole entry): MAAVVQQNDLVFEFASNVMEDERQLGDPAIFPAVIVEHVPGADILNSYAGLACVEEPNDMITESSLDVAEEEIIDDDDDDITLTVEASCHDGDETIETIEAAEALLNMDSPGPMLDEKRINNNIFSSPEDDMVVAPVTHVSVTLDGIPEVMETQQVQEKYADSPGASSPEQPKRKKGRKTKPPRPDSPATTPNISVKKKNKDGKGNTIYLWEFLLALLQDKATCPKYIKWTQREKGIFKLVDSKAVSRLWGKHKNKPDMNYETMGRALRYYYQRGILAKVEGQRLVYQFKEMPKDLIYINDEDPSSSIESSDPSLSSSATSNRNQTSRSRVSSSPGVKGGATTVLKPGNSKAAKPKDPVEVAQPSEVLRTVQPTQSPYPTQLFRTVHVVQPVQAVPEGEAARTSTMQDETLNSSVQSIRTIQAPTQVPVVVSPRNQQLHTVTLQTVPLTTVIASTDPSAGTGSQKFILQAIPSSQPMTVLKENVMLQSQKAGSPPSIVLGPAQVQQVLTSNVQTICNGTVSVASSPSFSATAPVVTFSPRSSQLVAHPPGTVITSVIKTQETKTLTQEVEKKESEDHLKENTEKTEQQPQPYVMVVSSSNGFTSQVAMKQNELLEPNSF
Chain of SPIB (Q01892 whole entry): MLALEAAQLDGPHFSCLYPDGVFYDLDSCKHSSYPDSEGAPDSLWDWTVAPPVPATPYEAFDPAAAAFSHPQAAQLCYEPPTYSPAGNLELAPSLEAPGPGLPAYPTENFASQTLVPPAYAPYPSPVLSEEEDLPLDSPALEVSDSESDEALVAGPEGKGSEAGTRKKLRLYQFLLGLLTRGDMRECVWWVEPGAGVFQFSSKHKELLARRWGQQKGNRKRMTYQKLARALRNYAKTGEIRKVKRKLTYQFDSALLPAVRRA
Chain of ETV1 (P50549 whole entry): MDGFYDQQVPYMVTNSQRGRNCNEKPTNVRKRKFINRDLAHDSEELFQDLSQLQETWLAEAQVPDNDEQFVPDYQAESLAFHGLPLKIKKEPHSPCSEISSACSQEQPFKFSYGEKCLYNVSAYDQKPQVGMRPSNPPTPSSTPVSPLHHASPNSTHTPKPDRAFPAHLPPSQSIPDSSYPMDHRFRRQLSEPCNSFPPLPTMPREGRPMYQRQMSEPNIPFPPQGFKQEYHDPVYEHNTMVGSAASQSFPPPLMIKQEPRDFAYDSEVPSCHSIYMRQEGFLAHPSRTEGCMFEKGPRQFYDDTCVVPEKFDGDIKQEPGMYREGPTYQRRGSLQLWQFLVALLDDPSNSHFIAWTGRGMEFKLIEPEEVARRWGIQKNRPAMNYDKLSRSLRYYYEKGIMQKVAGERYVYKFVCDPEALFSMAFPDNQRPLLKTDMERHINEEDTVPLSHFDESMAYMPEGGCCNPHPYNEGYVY
Chain of ETV5 (P41161 whole entry): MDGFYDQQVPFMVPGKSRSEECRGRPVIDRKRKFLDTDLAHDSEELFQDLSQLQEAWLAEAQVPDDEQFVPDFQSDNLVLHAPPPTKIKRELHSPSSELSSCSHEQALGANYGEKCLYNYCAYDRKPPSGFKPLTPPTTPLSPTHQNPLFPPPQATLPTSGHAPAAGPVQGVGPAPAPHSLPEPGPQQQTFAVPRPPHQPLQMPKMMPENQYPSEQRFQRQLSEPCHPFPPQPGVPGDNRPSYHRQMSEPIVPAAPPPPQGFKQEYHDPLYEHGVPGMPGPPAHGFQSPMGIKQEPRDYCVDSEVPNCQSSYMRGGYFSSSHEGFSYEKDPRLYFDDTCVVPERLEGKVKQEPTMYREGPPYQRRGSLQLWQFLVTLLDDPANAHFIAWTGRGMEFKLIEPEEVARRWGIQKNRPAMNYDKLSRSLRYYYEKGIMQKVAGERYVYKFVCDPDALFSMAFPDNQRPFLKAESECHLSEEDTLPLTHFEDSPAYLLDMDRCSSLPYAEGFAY
Chain of CRX (O43186 whole entry): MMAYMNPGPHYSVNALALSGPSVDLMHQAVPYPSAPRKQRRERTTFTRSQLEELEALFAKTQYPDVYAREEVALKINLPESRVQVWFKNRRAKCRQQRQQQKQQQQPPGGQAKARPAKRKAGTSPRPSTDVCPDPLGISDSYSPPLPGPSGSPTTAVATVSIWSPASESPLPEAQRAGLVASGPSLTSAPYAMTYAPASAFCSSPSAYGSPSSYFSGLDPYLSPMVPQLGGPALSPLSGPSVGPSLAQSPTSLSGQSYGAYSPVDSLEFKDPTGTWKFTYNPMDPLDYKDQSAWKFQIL
Chain of HSF1 (Q00613 whole entry): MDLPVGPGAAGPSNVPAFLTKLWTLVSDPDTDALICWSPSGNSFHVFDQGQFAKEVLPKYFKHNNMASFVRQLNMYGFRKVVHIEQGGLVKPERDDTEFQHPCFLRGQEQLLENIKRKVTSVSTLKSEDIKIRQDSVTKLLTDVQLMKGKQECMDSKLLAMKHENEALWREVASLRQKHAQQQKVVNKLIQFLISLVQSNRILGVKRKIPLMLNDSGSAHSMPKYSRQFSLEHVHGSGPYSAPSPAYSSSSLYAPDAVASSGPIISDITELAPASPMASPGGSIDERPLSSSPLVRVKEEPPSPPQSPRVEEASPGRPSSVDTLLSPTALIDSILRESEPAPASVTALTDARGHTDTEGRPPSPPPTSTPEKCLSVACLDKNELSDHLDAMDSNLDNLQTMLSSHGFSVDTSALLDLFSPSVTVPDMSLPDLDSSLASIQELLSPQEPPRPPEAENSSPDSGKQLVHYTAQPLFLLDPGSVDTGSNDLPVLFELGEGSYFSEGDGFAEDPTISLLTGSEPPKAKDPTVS

TTGTGT
binding signal (FLI1): 1.25 fold enrichment (6-mer frequency, TF over GST control)
binding signal (ELK1): 1.28 fold enrichment (6-mer frequency, TF over GST control)
binding signal (GABPA): 1.15 fold enrichment (6-mer frequency, TF over GST control)
binding signal (ERG): 1.12 fold enrichment (6-mer frequency, TF over GST control)
binding signal (ELF1): 1.18 fold enrichment (6-mer frequency, TF over GST control)
binding signal (EHF): 1.08 fold enrichment (6-mer frequency, TF over GST control)
binding signal (SPI1): 1.09 fold enrichment (6-mer frequency, TF over GST control)
binding signal (SPIB): 1.25 fold enrichment (6-mer frequency, TF over GST control)
binding signal (ELK3): 1.22 fold enrichment (6-mer frequency, TF over GST control)
binding signal (FEV): 1.15 fold enrichment (6-mer frequency, TF over GST control)
binding signal (ETV5): 1.14 fold enrichment (6-mer frequency, TF over GST control)
binding signal (HSF1): 1.05 fold enrichment (6-mer frequency, TF over GST control)
binding signal (SPIC): 1.04 fold enrichment (6-mer frequency, TF over GST control)
binding signal (ELF4): 1.2 fold enrichment (6-mer frequency, TF over GST control)
binding signal (ELK4): 1.28 fold enrichment (6-mer frequency, TF over GST control)
binding signal (ETV2): 1.29 fold enrichment (6-mer frequency, TF over GST control)
binding signal (ELF3): 1.14 fold enrichment (6-mer frequency, TF over GST control)
binding signal (CRX): 1.12 fold enrichment (6-mer frequency, TF over GST control)
binding signal (ETV1): 1.09 fold enrichment (6-mer frequency, TF over GST control)
